Results filed as inconclusive are left out. Active and inactive are the calls of the source. The call rests on the fitted dose curve; in most records, active means well fitted inhibition curve with a large enough effect; inconclusive means small, poorly fitted or top-dose-only effect; inactive means flat fitted curve, though single readings scatter.
Key:
[1] = qHTS profiling for inhibitors of Plasmodium falciparum proliferation (AID 504749); further: nearly all actives have a fitted effect of over 60% in size;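 on activity, negative = inhibition: 0% = DMSO vehicle and full inhibition = artemisinin control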; settings: P. falciparum in erythrocytes, SYBR Green DNA, 72 h
Summary of the method: (§1)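 Infected RBCs, 0.3% parasitemia/2.5% Hct final; cpd 72 h, 37 C, 5% CO2; lysis buffer with saponin/triton/SYBR Green I, o/n RT dark; FI 485/535; norm. to artemisinin (0.29 uM) and DMSO.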

3D7 = test: as above; settings: P. falciparum in erythrocytes, SYBR Green DNA, 72 h; series mostly up to 28.7 µM
Summary of the method: as §1

7G8 = test: as above; settings: P. falciparum in erythrocytes, SYBR Green DNA, 72 h; series mostly up to 28.7 µM
Summary of the method: as §1

AA1029 = test: as above; settings: P. falciparum in erythrocytes, SYBR Green DNA, 72 h; series mostly up to 28.7 µM
Summary of the method: as §1

AS120 = test: as above; settings: P. falciparum in erythrocytes, SYBR Green DNA, 72 h; series mostly up to 28.7 µM
Summary of the method: as §1

ATS189 = test: as above; settings: P. falciparum in erythrocytes, SYBR Green DNA, 72 h; series mostly up to 28.7 µM
Summary of the method: as §1

ATS95 = test: as above; settings: P. falciparum in erythrocytes, SYBR Green DNA, 72 h; series mostly up to 28.7 µM
Summary of the method: as §1

[2] = at 28.7 µM (top of the series), parasite line A
[3] = at 28.7 µM (top of the series), parasite line B
[4] = at 12.8 µM (top of the series), parasite line A
[5] = at 12.8 µM (top of the series), parasite line B
Potency means the concentration at half of the fitted maximal effect.

N[C@H](CO)C(=O)O
inactive: activity, negative = inhibition [1, 2] -0.225% | activity, negative = inhibition [1, 3] -23.4% | Potency (3D7) | Potency (7G8) | Potency (AA1029) | Potency (AS120) | Potency (ATS189) | Potency (ATS95)

O=C(O)c1cc2cc(Cc3cccnc3)ccc2o1
inactive: activity, negative = inhibition [1, 2] 9.24% | activity, negative = inhibition [1, 3] 5.6% | Potency (3D7) | Potency (7G8) | Potency (AA1029) | Potency (AS120) | Potency (ATS189) | Potency (ATS95)

CN1CCC(=C2c3ccccc3Sc3ccccc32)CC1
active: Potency ([1]; parasite line A) 6.31 µM | Potency ([1]; parasite line B) 10 µM | Potency (3D7) 8.91 µM | Potency (7G8) 5.01 µM | Potency (AA1029) 5.62 µM | Potency (AS120) 12.6 µM | Potency (ATS189) 7.94 µM | Potency (ATS95) 11.2 µM

CCOC(=O)n1ccn(C)c1=S
inactive: activity, negative = inhibition [1, 4] 10% | activity, negative = inhibition [1, 5] -6.82% | Potency (3D7) | Potency (7G8) | Potency (AA1029) | Potency (AS120) | Potency (ATS189) | Potency (ATS95)

C[C@]12CCC(=O)C=C1CC[C@H]1[C@@H]3CC[C@](O)(C(=O)CO)[C@@]3(C)C[C@H](O)[C@@]12F
inactive: activity, negative = inhibition [1, 2] 4.53% | activity, negative = inhibition [1, 3] 9.81% | Potency (3D7) | Potency (7G8) | Potency (AA1029) | Potency (AS120) | Potency (ATS189) | Potency (ATS95)

Cc1c(C(C)C)c(=O)n(-c2ccccc2)n1C
inactive: activity, negative = inhibition [1, 2] 5.32% | activity, negative = inhibition [1, 3] 0.527% | Potency (3D7) | Potency (7G8) | Potency (AA1029) | Potency (AS120) | Potency (ATS189) | Potency (ATS95)

NC(CO)(CO)CO
inactive: activity, negative = inhibition [1, 2] 6.7% | activity, negative = inhibition [1, 3] -0.553% | Potency (3D7) | Potency (7G8) | Potency (AA1029) | Potency (AS120) | Potency (ATS189) | Potency (ATS95)

NCCCC[C@H](N[C@@H](CCc1ccccc1)C(=O)O)C(=O)N1CCC[C@H]1C(=O)O
inactive: activity, negative = inhibition [1, 4] 2.09% | activity, negative = inhibition [1, 5] 0.712% | Potency (3D7) | Potency (7G8) | Potency (AA1029) | Potency (AS120) | Potency (ATS189) | Potency (ATS95)

Cc1c(F)c(N2CCNC(C)C2)cc2c1c(=O)c(C(=O)O)cn2C1CC1 (stereo not given)
inactive: activity, negative = inhibition [1, 2] 8.42% | activity, negative = inhibition [1, 3] 6.98% | Potency (3D7) | Potency (7G8) | Potency (AA1029) | Potency (AS120) | Potency (ATS189) | Potency (ATS95)

CC(O)(P(=O)(O)O)P(=O)(O)O
inactive: activity, negative = inhibition [1, 2] 10.5% | activity, negative = inhibition [1, 3] 4.89% | Potency (3D7) | Potency (7G8) | Potency (AA1029) | Potency (AS120) | Potency (ATS189) | Potency (ATS95)
